# Measured values taken from ChEMBL document CHEMBL3988442, “University of Dundee, Small-Polar-MMV Screening Library” (2021).
# Screen size: about 48,000 compounds; about 13,000 (27%) showed an effect of 50% or more. The list shows a part of the results.
# Test system: Wolbachia pipientis
# Experiment: Anti-Wolbachia Cell-Based Screen
# Type: functional
# Design: scale not given: in the data most compounds retested in dose-response had high values
# Conditions: 5 µM
row,Compound,Percent Effect [%]
1,Cc1ccc(CC2CCCN(S(C)(=O)=O)C2)nc1 (stereo unspecified),114.6
2,Cc1ncsc1CN1CCOC(C)(C(=O)N2CCOCC2)C1 (stereo unspecified),106.3
3,CO[C@H]1CN(Cc2nc3ccccc3n2C)CC[C@@]12CCCO2,137.2
4,O=C(c1cnc(-c2ccccn2)s1)N1CCCC1Cn1cccn1 (stereo unspecified),117.3
5,CC(C)c1cccc(NC(=O)N2CC(N(C)C)C2)c1,-4.396
6,Cc1ccc(CN(C)Cc2nc3c(cnn3C)c(=O)[nH]2)c(C)c1,10.63
7,Cc1ccc(CNC(CCO)C2CCCCC2)nc1 (stereo unspecified),14.22
8,Fc1cccc(CN2CCC3(CCCN3c3ncccn3)CC2)c1.O=C(O)C(F)(F)F,103.6
9,COCCN1CCC(CNC(=O)C2(c3cc(C)cc(C)c3)CC2)CC1,106.5
10,COC(=O)N1CCN(Cc2ccccc2Cl)CC1,0.9968
11,O=C(O)C(F)(F)F.O=C(O)C(F)(F)F.c1ccc(O[C@H]2CO[C@@]3(CCN(Cc4ccc5c(c4)OCO5)C3)C2)nc1,2.667
12,CN(C)C1(CNC(=O)C/C=C/c2ccc(F)cc2)CCOCC1,1.504
13,COc1cccc([C@H]2CN(C(=O)c3noc4c3CCCC4)C[C@@H]2N)c1,-1.914
14,CC(CC#N)N(C)Cc1ccc(F)cc1F (stereo unspecified),-4.017
15,CNc1nc2c(c(C(=O)N3CCCC3)n1)CN(Cc1nccn1C)CC2,14.28
16,O=C(O)C(F)(F)F.O=C(c1ccoc1)N1CCCC2(CCC(=O)N2Cc2ccncc2)C1 (stereo unspecified),-1.829
17,Cc1ccc(OCC(=O)NCC(C)C)nc1,0.1298
18,Cc1ccccc1CCNC(=O)C1CC(=O)N(CC(F)(F)F)C1 (stereo unspecified),1.737
19,COCCN1CCc2ncnc(-c3ccccc3)c2CC1.O=C(O)C(F)(F)F,98.59
20,CS(=O)(=O)NC[C@@H]1OC[C@H]2CN(C(=O)c3cnccn3)CC[C@H]21,-5.14
21,Cc1ccc(OCCC(=O)NCCCN2CCCC2=O)c(C)c1,-5.078
22,CN1C[C@@H](C(=O)NC(C)(C)C)[C@@]2(CCc3ccccc3C(=O)N2)C1,141.5
23,Cc1ccnc(N2CCN(C3CCS(=O)(=O)C3)CC2)n1 (stereo unspecified),0.9659
24,Cc1cc(SCC(=O)O)nc2nn(CC(F)F)c(C)c12,120.4
25,CCn1cc(C(=O)N2CCCC(c3nccs3)C2)cn1 (stereo unspecified),107.1
26,COC[C@H]1CC[C@H]2[C@H](CCN2S(=O)(=O)Cc2ccccc2)O1,-8.908

row,Compound,Percent Effect [%]
1,COc1ccc(-c2cc(CNc3ncnc4c3CCNCC4)no2)cc1,113.1
2,Cc1csc(C2CCCCN2C(=O)CCCn2cncn2)n1 (stereo unspecified),-9.865
3,CCCc1ncc(C(=O)N2CCOC(c3nc(C)n[nH]3)C2)s1 (stereo unspecified),1.166
4,CN(C)C1CCN(C(=O)c2ccc(Cn3ccccc3=O)o2)CC1,-4.856
5,c1cnn(CC2CN(Cc3csc(C4CCCCC4)n3)CCO2)c1 (stereo unspecified),111.5
6,O=C(CN1CCN(CCO)CC1)NCCc1c(F)cccc1F,0.9837
7,O=C(C1CCOCC1)N1C[C@H]2CCC[C@@]2(COCc2ccccn2)C1,98.54
8,Cc1oc(-c2ccccc2)nc1CC(=O)NC1=NCCS1,-12.38
9,CN(C)C(=O)CNS(=O)(=O)c1cc(Br)ccc1F,0.0286
10,COCCN1CCN(CC(=O)N(C)Cc2ccsc2)CC1C (stereo unspecified),9.964
11,Cc1nc(CN(C)Cc2nc(-c3ccncc3)no2)co1,-11.37
12,O=C(c1cccc2cc[nH]c12)N1CCC2(CCOC2)C1 (stereo unspecified),-1.625
13,Cc1nc(C(=O)N2CCCC(c3cccc(-n4ccnc4)n3)C2)co1 (stereo unspecified),-10.62
14,O=C(NC[C@]1(O)CCN(Cc2ccccc2F)C[C@H]1O)c1c[nH]cn1,105
15,CC(C)OCCOCc1cccc(NC(=O)NCc2ccccn2)c1,14.04
16,CCn1cc(NC(=O)C2CCN(Cc3noc(C(C)C)n3)CC2)cn1,3.174
17,Cc1ccc(N2C[C@H]3OCC[C@H]3[C@H](C(=O)NCC3CC3)C2)nn1.O=C(O)C(F)(F)F,0.1783
18,O=C(O)C(F)(F)F.O=S(=O)(NC[C@]12COC[C@H]1CN(CCc1ccccc1)C2)C1CC1,-3.746
19,CC(CNC(=O)c1ccc(C#N)cc1)N1CCc2ccccc21 (stereo unspecified),-4.664
20,Cc1n[nH]c(C)c1CC(=O)N1CC[C@@](C)(O)[C@@H](Cc2ccccc2)C1,-1.869
21,COC(=O)COc1c(F)cc(Br)cc1C(C)=O,110.5
22,CCc1nnc(C(C)N2CCN(CCC(=O)NC3CC3)CC2)o1 (stereo unspecified),108.9
23,CCn1c(C)nnc1SCCNC(=O)c1cccc2ccnn12,-3.845
24,CC(=O)N1CCC2(CC1)CC(NC(=O)N(C)C)c1cc(C)ccc12 (stereo unspecified),112.2
25,Cc1cc(C)cc(N2CCN(C(=O)C3CN(C)C(=O)N3)CC2=O)c1 (stereo unspecified),83.41
26,Cc1cc(C(=O)N2C[C@@H]3[C@@H](CN(C)CCc4ccccn4)[C@@H]3C2)c(C)o1,-1.529

row,Compound,Percent Effect [%]
1,Cc1cc(N2CCC(O)(CN(C)C(=O)CCN)CC2)c2cnccc2n1,69.28
2,CCC(C)(C)NC(=O)c1ccc(-c2ccco2)[nH]c1=O,-18
3,CN(C)CC(=O)N1CCC2(CC1)COc1ccccc1S(=O)(=O)N(C)C2,75.94
4,COc1cccc(OCC2CCCN(C(=O)Cc3cccc(O)c3)C2)c1 (stereo unspecified),-41.73
5,CC(C)CNC(=O)N1C[C@H]2CC[C@@]3(N=C(c4ccccc4)NC3=O)[C@H]2C1,-1.799
6,CC(C)n1cnnc1CN(C)Cc1cnc(-c2ccco2)nc1,-3.944
7,O=C(c1cnns1)N1CCN(Cc2ccc(F)cc2Cl)CC1,11.32
8,OCC1CCCN1c1cc(N2CCC(OC3CCCC3)CC2)ncn1 (stereo unspecified),10.66
9,O=C(CCNC(=O)c1ccoc1)Nc1cc(F)cc(F)c1,-8.538
10,CCOc1ccc(NC(=O)NC2CCc3nc(C)nn3C2)cc1Cl (stereo unspecified),-21
11,CC(C)N(Cc1c[nH]nc1-c1ccc2c(c1)OCO2)Cc1nccn1C,-1.902
12,Cc1csc(NC(=O)NCCCN2CCC(C(N)=O)CC2)n1,96.37
13,Cc1nc(NC(=O)c2c(-n3cnnn3)sc(C)c2C)sc1C,111.3
14,O=C(O)c1cc(S(=O)(=O)Nc2ccc(F)cc2F)cc2c1OCCO2,104.7
15,CN(Cc1ccsc1)C(=O)CN1CCc2c(ncn2C)C1,-3.155
16,O=c1c2ccccc2nc2n1CCN(Cc1cccs1)CC2,-4.199
17,O=C(CCc1ccccc1)NCC1CCN(Cc2ccccc2)CC1,111.4
18,CCC1CCCCN1S(=O)(=O)c1c(C)noc1C (stereo unspecified),-6.559
19,CC(C)(C)c1cc(=O)n2c(n1)SCC(C(=O)NCc1cccs1)C2 (stereo unspecified),98.61
20,Cc1ccc2oc(C(=O)N3CCc4nnc(N(C)C)cc4C3)cc2n1,-8.128
21,COCC(C)NC(=O)N(C)Cc1cc(C)on1 (stereo unspecified),-2.25
22,CN1CCN(Cc2cccnc2)C2(CCN(C3CCOCC3)C2)C1=O.O=C(O)C(F)(F)F.O=C(O)C(F)(F)F.O=C(O)C(F)(F)F (stereo unspecified),4.033
23,CN(Cc1ncnn1C)C(=O)c1ccccc1NCc1ccccc1,-8.23
24,CCC(O)CNC(=O)c1coc(COc2ccc3sc(C)nc3c2)n1 (stereo unspecified),7.295
25,O=C(NC1CCN(CC2CC2)C1)c1ccc(C(=O)c2cc[nH]c2)cc1 (stereo unspecified),2.424
26,CN(C)S(=O)(=O)c1csc(C(=O)N2CCC(C(N)=O)CC2)c1,3.976

row,Compound,Percent Effect [%]
1,O=C(CNc1cccc2c1CCCC2)Nc1ccccc1Br,7.656
2,O=C(C1CCCc2[nH]ncc21)N1CCCC1 (stereo unspecified),-1.484
3,CS(=O)(=O)Nc1cnn(Cc2cccc(Cl)c2)c1,81.71
4,COc1ccc(C(=O)NCc2ccon2)cc1F,-47.25
5,Cc1nc(O)cc(C2CCCN(C(=O)COCc3ccccc3)C2)n1 (stereo unspecified),12.86
6,CSc1nc(C2CC2)nc(C)c1C(=O)NCc1ccco1,-1.039
7,CN(CCCNC(=O)CN1CCS(=O)(=O)CC1)c1ccccc1,9.575
8,Cc1noc2ncc(C(=O)NCC3CCN(C(C)C)C3)cc12 (stereo unspecified),-9.955
9,CCN(C)CC1CCN(C(=O)Nc2ccc(-c3csnn3)cc2)C1 (stereo unspecified),-9.21
10,CS(=O)(=O)Nc1ccc([C@H]2OCC(=O)N[C@@H]2CO)cc1,-3.066
11,CC(C)OC[C@H]1CCC[C@]12CN(S(=O)(=O)c1cccs1)CCO2,-17.54
12,CCn1cnnc1C1CCN(C(=O)Cc2ccc(OC)c(F)c2)CC1,-0.6685
13,Cc1ccc(CCCC(=O)N2CCC(=O)Nc3cccnc32)s1,9.523
14,COC(=O)c1ccc2ccn(CC3COCCO3)c(=O)c2c1 (stereo unspecified),-29.12
15,COc1cccc2c1OCC(CNC(=O)CSc1nc(N)n[nH]1)C2 (stereo unspecified),-2.891
16,Cc1cnn(C2CCCN(C(=O)c3ccc(-n4cccn4)nc3)C2)c1 (stereo unspecified),95.03
17,Cc1nc(C2CCCN2CCc2cccs2)no1 (stereo unspecified),-9.357
18,CC(C)=CCn1ncc(N2CCOCC2)cc1=O,1.937
19,CN(Cc1ccccc1)C(=O)CN1CCCC1c1cnn(C)c1 (stereo unspecified),-36.94
20,CCc1nnsc1C(=O)N(C)Cc1ccc(Br)o1,14.42
21,CCOC(C)C(=O)Nc1cc(S(=O)(=O)NC2CC2)ccc1F (stereo unspecified),0.6608
22,Cn1cc(C(=O)N2CCN(c3ccccc3)CC2)ccc1=O,-6.133
23,CC(=O)N1CCC2(CCN(CC3CCCCC3)C2)CC1,-14.93
